Here are results for 17 compounds from the supplement of paper PMC8007513.

Structures can show the parent of a compound that is named as a salt. ± gives the standard error. Among all 1,300 compounds or so, about 75 (6%) showed an effect of 50% or more. The entries come from a sample that favours strong results as a whole.

The subject of the experiment is Trichoderma virens ATCC 9645. The experiment can be described thus: growth yield (OD600) relative to untreated control; higher = less growth inhibition. The settings on record: compound concentration: 100 uM. The procedure, abridged: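 A biocide at 200 ng ml^−1 was co-applied to some wells, and library compounds were present in all test wells at 100 μM final. The wells held 100 μl of Trichoderma virens ATCC 9645 spores at 15,000 spores ml^−1 in potato dextrose broth, grown at 30 °C in 96-well plates, with OD600 read at 40 h and 72 h. Results are relative growth against the control without either agent, averaged across duplicate screens.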

Take `O=C1c2c(O)cccc2Cc2cccc(O)c21` [Anthralin]: the growth yield is, setting by setting: (40 h) 96.7 ± 3.6%; (72 h) 89.5 ± 2.8%.
As to `Clc1ccccc1C(c1ccccc1)(c1ccccc1)n1ccnc1` [Clotrimazole], the growth yield worked out at 2.38 ± 1.8% (40 h) and 1.89 ± 1.1% (72 h).
In the case of `CCC[C@H](N[C@@H](C)C(=O)N1[C@H](C(=O)O)C[C@@H]2CCCC[C@@H]21)C(=O)OCC` [Perindopril], the growth yield is, setting by setting: (40 h) 101 ± 3.5%; (72 h) 96.9 ± 2.5%.
As for `CC(C)c1c(C(=O)Nc2ccccc2)c(-c2ccccc2)c(-c2ccc(F)cc2)n1CC[C@@H](O)C[C@@H](O)CC(=O)O` [Atorvastatin], the growth yield reads like this: (40 h) 106%; (72 h) 85.1 ± 10%.
Turning to `CCCOc1ccc2[nH]c(NC(=O)OC)nc2c1` [Oxibendazol], the growth yield was 16.4 ± 3.6% (40 h) and 74.6 ± 3.5% (72 h).
As to `Oc1ccc(OCc2ccccc2)cc1` [Monobenzone], the growth yield reads like this: (40 h) 48.6 ± 0.64%; (72 h) 53.3 ± 1.7%.
The like results for `Clc1ccc(C(Cn2ccnc2)OCc2csc3c(Cl)cccc23)c(Cl)c1` (stereo not drawn) [Sertaconazole nitrate] were, in that order, 3.81% and 2.73%.
In the case of `Cc1scc2c1N(C(=O)CN1CCN(C)CC1)c1ccccc1NC2=O` [Telenzepine dihydrochloride], the growth yield was determined as 99.75 ± 0.32% (40 h) and 103 ± 1.1% (72 h).
In turn, `Cc1nnc(NS(=O)(=O)c2ccc(N)cc2)s1` [Sulfamethizole] displayed a growth yield (40 h) of 100.4 ± 0.32% and a growth yield (72 h) of 99.74 ± 0.1%.
Taken in the same sequence, the figures for `CC(C)NCC(O)c1cc(O)cc(O)c1` (centres undefined) [Metaproterenol sulfate, orciprenaline sulfate] were 99.1 ± 1.6% and 99.95 ± 0.1%.
The like results for `CCC(C)n1ncn(-c2ccc(N3CCN(c4ccc(OCC5COC(Cn6cncn6)(c6ccc(Cl)cc6Cl)O5)cc4)CC3)cc2)c1=O` (centres undefined) [Itraconazole] were, in that order, 4.77 ± 2.2% and 13.2%.
In the case of `CC[C@@H]([C@H](C)O)n1ncn(-c2ccc(N3CCN(c4ccc(OC[C@@H]5CO[C@@](Cn6cncn6)(c6ccc(F)cc6F)C5)cc4)CC3)cc2)c1=O` [Posaconazole], the growth yield is 8.9 ± 8.9% (40 h) and 5.77 ± 5.6% (72 h).
Taken in the same sequence, the figures for `Cc1cc(/C=C/c2ccc3cc(N(C)C)ccc3[n+]2C)c(C)n1-c1ccccc1` [Pyrvinium pamoate] were 124 ± 20% and 114 ± 12%.
Take `CCN1CCC[C@H]1CNC(=O)c1c(OC)ccc(Br)c1OC` [Remoxipride Hydrochloride]: the growth yield by setting is: (40 h) 101 ± 1.9%; (72 h) 101.8 ± 0.94%.
`CC(C)(O/N=C(\C(=O)N[C@@H]1C(=O)N2C(C(=O)[O-])=C(C[n+]3ccccc3)CS[C@H]12)c1csc(N)n1)C(=O)O` [Ceftazidime pentahydrate] registered a growth yield (40 h) of 102% and a growth yield (72 h) of 102 ± 1.1%.
`OCCN1CCN(CCCN2c3ccccc3C=Cc3ccccc32)CC1` [Opipramol dihydrochloride] gave a growth yield (40 h) of 91.3 ± 1.1% and a growth yield (72 h) of 98.1 ± 1.4%.
Take `Cc1cc(C2CCCCC2)n(O)c(=O)c1` [Ciclopirox ethanolamine]: the growth yield was found to be 1.27 ± 1.3% (40 h) and 1.15 ± 1.1% (72 h).
